According to ChEMBL document CHEMBL1961873, “Compounds: GSK PKIS; Assays: Nanosyn kinase panel” (2012):

Experiments:
[1] = biological target: T1, Serine/threonine-protein kinase D2 (Homo sapiens) (UniProt Q9BZL6); settings: at 1 µM;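 note: mean value of PRKD2 inhibition, from the GSK PKIS screening panel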
T1 sequence (whole entry): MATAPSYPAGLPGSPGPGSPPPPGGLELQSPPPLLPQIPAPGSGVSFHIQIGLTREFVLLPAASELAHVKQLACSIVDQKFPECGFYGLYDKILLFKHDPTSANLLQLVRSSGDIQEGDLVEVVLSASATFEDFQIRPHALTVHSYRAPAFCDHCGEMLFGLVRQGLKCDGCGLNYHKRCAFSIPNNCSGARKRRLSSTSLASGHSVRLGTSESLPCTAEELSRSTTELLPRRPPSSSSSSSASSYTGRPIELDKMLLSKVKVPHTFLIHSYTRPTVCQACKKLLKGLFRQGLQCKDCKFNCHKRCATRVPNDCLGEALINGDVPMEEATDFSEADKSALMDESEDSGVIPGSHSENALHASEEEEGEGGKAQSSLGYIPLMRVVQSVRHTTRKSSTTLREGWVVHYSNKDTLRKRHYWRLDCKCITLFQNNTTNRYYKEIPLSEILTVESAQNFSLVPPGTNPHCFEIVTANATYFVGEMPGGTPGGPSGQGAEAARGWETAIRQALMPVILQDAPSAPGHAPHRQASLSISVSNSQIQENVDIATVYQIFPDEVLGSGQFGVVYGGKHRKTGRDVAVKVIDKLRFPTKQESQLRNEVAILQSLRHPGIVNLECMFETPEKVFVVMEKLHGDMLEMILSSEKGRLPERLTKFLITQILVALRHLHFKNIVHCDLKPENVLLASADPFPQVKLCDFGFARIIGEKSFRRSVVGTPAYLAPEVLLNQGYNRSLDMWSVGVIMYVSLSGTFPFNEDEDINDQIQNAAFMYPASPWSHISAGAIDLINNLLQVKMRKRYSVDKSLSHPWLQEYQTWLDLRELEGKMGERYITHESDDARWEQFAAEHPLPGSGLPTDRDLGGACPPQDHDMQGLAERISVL

[2] = biological target: T2, Serine/threonine-protein kinase D3 (Homo sapiens) (UniProt O94806); settings: at 0.1 µM
T2 sequence (whole entry): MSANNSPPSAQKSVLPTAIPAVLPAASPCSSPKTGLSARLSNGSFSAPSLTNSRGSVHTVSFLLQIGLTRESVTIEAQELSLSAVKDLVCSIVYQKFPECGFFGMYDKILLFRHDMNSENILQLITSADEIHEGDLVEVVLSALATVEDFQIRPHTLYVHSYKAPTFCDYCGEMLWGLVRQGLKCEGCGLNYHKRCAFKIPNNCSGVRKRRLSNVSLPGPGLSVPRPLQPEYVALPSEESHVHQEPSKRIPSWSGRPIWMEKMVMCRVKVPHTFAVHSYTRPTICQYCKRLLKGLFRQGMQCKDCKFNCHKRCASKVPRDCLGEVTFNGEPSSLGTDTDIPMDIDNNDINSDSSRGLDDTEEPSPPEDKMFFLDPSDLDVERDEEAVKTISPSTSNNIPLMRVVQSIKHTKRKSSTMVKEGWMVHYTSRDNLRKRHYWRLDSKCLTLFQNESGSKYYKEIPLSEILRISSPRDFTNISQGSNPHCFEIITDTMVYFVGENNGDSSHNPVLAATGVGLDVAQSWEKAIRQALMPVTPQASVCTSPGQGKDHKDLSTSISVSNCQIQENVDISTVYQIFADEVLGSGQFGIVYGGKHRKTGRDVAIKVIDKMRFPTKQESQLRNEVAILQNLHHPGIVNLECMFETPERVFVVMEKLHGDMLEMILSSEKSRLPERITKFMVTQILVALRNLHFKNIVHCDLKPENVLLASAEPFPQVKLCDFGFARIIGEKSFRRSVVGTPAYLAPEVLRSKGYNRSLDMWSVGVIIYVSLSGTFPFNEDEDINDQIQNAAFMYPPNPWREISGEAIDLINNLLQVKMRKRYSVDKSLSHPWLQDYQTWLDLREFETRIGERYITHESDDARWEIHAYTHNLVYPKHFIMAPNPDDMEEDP

[3] = biological target: T2, Serine/threonine-protein kinase D3 (Homo sapiens); settings: at 1 µM
[4] = biological target: T3, cGMP-dependent protein kinase 1 (Homo sapiens) (UniProt Q13976); settings: at 0.1 µM
T3 sequence (whole entry): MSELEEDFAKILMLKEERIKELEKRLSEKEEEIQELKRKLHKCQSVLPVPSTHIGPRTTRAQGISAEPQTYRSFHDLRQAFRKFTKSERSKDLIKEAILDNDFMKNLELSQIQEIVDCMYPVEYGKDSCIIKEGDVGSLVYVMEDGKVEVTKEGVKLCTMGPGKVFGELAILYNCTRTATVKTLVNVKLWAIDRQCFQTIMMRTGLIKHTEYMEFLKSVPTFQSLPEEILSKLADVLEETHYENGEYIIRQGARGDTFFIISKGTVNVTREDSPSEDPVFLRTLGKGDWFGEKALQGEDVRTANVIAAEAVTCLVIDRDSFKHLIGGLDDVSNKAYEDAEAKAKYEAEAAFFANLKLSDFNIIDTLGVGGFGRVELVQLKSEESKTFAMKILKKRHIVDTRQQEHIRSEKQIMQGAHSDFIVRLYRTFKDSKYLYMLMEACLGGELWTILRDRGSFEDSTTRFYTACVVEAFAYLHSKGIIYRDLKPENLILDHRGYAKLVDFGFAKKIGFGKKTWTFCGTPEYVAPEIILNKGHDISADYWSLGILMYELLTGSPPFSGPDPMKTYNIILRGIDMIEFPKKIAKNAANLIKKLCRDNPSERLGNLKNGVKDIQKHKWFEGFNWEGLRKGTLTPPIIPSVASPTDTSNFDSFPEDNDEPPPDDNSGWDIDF

[5] = biological target: T3, cGMP-dependent protein kinase 1 (Homo sapiens); settings: at 1 µM
[6] = biological target: T4, cGMP-dependent protein kinase 2 (Homo sapiens) (UniProt Q13237); settings: at 0.1 µM
T4 sequence (whole entry): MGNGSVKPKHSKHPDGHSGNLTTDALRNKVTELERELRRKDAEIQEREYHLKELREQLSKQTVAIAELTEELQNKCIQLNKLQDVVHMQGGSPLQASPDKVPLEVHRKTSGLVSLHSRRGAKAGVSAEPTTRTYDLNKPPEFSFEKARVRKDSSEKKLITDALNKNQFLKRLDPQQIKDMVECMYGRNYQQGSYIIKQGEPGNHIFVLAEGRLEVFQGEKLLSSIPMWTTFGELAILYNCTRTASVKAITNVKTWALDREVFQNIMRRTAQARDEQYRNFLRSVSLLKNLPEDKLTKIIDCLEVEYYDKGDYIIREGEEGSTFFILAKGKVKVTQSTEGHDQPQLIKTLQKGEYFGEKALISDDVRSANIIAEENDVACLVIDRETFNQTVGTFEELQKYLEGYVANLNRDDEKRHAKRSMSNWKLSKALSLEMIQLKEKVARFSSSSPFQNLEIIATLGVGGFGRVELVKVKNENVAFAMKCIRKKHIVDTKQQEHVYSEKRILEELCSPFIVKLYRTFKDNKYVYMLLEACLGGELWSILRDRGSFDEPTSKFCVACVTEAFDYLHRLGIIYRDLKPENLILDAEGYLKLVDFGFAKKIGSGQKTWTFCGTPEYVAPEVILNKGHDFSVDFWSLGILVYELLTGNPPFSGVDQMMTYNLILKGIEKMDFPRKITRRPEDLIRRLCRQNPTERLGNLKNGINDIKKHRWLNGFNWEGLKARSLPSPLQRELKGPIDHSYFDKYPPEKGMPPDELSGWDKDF

[7] = biological target: T4, cGMP-dependent protein kinase 2 (Homo sapiens); settings: at 1 µM
[8] = biological target: T5, cAMP-dependent protein kinase catalytic subunit PRKX (Homo sapiens) (UniProt P51817); settings: at 0.1 µM
T5 sequence (whole entry): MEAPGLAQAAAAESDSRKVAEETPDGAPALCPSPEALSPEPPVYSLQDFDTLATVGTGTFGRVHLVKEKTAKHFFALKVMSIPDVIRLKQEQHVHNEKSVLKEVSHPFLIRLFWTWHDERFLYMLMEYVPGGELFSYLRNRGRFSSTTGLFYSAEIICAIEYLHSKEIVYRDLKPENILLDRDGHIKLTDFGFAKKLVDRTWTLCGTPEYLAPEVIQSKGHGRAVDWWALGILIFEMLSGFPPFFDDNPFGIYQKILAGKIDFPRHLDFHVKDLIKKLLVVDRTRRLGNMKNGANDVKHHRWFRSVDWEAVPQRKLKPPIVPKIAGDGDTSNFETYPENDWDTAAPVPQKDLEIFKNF

[9] = biological target: T5, cAMP-dependent protein kinase catalytic subunit PRKX (Homo sapiens); settings: at 1 µM
[10] = biological target: Rho-associated protein kinase 1 (Homo sapiens) (UniProt Q13464); settings: at 0.1 µM
Rho-associated protein kinase 1 (Homo sapiens), sequence (Q13464 2-1354 limits assumed): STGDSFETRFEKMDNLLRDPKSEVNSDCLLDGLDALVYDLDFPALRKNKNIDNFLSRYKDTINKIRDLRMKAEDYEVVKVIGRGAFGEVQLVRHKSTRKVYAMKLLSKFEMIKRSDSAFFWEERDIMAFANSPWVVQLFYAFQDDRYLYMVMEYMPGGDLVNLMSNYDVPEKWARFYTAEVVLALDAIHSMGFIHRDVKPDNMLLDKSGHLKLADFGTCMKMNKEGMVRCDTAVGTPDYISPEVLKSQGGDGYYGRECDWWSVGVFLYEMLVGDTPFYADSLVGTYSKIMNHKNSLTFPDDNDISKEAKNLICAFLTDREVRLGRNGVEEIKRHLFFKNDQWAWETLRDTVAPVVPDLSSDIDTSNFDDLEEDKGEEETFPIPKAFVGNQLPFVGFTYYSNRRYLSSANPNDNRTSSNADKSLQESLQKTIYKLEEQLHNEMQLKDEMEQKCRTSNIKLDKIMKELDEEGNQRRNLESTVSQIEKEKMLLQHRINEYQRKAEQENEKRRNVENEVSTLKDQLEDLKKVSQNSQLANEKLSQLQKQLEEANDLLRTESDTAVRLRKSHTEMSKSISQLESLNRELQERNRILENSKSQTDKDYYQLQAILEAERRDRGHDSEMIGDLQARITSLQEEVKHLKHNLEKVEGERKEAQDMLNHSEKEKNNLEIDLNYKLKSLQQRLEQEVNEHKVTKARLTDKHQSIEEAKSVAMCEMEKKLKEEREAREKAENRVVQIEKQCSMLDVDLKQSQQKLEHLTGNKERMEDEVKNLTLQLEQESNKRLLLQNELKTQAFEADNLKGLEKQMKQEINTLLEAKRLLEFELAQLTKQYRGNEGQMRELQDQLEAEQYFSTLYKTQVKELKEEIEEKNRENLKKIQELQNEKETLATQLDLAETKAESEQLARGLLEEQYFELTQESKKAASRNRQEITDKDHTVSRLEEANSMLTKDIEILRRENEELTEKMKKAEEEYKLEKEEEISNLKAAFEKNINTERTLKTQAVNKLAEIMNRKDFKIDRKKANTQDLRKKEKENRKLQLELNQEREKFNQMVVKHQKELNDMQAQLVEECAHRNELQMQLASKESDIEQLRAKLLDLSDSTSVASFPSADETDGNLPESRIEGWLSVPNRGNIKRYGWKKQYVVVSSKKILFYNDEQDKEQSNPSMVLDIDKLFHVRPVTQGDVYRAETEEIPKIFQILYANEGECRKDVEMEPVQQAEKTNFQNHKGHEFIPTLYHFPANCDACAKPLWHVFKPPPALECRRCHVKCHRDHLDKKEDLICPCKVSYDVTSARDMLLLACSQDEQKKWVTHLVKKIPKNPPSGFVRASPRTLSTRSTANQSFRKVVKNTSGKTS

[11] = biological target: Rho-associated protein kinase 1 (Homo sapiens) (UniProt Q13464); settings: at 1 µM
[12] = biological target: Rho-associated protein kinase 2 (Homo sapiens) (UniProt O75116); settings: at 0.1 µM
Rho-associated protein kinase 2 (Homo sapiens), sequence (O75116 whole entry, looked up): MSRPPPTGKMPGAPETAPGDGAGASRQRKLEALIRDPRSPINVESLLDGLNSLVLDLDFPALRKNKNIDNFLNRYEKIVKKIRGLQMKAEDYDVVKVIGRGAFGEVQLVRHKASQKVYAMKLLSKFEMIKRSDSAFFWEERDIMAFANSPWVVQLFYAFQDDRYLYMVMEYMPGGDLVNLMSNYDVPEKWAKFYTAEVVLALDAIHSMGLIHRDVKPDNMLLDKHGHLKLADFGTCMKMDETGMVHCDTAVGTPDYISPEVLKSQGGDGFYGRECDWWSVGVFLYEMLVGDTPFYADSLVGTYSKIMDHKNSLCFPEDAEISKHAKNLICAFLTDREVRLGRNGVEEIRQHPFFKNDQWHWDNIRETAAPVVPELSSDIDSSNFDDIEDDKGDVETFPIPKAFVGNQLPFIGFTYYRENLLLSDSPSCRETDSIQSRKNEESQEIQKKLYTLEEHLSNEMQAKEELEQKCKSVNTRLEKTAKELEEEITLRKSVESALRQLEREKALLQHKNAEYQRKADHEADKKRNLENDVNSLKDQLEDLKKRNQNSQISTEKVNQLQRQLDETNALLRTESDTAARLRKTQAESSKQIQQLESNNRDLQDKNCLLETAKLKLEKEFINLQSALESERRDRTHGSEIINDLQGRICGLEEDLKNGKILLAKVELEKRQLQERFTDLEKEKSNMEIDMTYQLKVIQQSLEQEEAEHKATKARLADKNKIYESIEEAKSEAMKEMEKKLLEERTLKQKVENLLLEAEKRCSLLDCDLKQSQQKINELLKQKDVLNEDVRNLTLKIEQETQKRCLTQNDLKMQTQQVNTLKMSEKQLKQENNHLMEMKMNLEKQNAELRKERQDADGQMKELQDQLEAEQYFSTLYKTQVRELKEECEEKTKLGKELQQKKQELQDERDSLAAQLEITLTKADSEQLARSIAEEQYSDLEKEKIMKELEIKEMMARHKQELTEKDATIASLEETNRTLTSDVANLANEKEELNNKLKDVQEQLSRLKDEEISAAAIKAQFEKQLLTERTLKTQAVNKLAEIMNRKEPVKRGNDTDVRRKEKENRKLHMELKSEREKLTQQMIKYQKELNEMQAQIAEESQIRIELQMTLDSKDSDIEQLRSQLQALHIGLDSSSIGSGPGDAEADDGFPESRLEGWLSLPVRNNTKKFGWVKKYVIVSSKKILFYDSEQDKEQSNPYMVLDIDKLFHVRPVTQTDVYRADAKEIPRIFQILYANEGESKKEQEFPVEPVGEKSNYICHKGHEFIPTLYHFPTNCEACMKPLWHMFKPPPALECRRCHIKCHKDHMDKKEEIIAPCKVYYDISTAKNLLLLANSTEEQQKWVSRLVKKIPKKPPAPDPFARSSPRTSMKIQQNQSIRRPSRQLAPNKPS

[13] = biological target: Rho-associated protein kinase 2 (Homo sapiens) (UniProt O75116); settings: at 1 µM
[14] = biological target: Ribosomal protein S6 kinase alpha-1 (Homo sapiens) (UniProt Q15418); settings: at 0.1 µM
Ribosomal protein S6 kinase alpha-1 (Homo sapiens), sequence (Q15418 whole entry): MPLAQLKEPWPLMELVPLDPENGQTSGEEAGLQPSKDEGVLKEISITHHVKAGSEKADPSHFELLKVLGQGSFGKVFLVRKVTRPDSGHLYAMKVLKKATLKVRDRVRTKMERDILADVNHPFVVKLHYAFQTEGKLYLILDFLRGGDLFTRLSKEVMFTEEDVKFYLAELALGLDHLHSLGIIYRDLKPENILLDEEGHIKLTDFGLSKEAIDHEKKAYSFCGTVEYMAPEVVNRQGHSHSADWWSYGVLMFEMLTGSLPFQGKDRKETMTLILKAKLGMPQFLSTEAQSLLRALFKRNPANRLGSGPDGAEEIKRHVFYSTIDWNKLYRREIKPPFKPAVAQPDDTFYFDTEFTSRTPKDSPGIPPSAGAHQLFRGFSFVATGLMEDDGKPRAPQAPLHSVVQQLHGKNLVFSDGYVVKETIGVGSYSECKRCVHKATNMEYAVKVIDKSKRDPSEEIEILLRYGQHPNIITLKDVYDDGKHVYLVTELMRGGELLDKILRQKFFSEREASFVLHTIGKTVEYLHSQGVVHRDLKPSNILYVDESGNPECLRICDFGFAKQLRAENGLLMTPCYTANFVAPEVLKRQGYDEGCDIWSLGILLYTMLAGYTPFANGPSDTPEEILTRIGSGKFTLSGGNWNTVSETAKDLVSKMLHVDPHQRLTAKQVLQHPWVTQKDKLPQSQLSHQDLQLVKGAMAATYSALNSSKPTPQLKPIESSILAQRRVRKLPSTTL

[15] = biological target: Ribosomal protein S6 kinase alpha-1 (Homo sapiens) (UniProt Q15418); settings: at 1 µM
[16] = biological target: Ribosomal protein S6 kinase alpha-3 (Homo sapiens) (UniProt P51812); settings: at 0.1 µM
[17] = biological target: Ribosomal protein S6 kinase alpha-3 (Homo sapiens) (UniProt P51812); settings: at 1 µM
[18] = biological target: Ribosomal protein S6 kinase alpha-2 (Homo sapiens) (UniProt Q15349); settings: at 0.1 µM
Ribosomal protein S6 kinase alpha-2 (Homo sapiens), sequence (Q15349 whole entry): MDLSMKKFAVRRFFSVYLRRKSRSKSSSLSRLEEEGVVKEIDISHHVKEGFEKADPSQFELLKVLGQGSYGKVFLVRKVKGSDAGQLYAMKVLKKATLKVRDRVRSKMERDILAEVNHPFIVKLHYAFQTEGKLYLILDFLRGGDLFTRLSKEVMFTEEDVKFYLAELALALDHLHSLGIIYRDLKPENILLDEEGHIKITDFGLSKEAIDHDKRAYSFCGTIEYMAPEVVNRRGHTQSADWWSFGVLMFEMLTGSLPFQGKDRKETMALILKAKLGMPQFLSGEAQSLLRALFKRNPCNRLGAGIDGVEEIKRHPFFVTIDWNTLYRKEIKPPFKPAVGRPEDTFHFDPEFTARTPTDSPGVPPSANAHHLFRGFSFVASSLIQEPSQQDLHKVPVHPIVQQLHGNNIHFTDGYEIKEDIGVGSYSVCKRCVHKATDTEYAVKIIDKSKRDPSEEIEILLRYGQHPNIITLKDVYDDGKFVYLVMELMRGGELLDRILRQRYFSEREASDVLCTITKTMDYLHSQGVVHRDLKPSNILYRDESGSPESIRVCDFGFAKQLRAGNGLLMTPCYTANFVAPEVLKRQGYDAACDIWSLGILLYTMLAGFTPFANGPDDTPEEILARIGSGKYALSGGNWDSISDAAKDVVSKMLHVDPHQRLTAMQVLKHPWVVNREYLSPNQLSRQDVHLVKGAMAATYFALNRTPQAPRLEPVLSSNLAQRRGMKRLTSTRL

[19] = biological target: Ribosomal protein S6 kinase alpha-2 (Homo sapiens) (UniProt Q15349); settings: at 1 µM
[20] = biological target: Ribosomal protein S6 kinase alpha-6 (Homo sapiens) (UniProt Q9UK32); settings: at 0.1 µM;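 note: reported value is the mean inhibition of RSK4, from the GSK PKIS kinase inhibitor screen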
Ribosomal protein S6 kinase alpha-6 (Homo sapiens), sequence (Q9UK32 whole entry): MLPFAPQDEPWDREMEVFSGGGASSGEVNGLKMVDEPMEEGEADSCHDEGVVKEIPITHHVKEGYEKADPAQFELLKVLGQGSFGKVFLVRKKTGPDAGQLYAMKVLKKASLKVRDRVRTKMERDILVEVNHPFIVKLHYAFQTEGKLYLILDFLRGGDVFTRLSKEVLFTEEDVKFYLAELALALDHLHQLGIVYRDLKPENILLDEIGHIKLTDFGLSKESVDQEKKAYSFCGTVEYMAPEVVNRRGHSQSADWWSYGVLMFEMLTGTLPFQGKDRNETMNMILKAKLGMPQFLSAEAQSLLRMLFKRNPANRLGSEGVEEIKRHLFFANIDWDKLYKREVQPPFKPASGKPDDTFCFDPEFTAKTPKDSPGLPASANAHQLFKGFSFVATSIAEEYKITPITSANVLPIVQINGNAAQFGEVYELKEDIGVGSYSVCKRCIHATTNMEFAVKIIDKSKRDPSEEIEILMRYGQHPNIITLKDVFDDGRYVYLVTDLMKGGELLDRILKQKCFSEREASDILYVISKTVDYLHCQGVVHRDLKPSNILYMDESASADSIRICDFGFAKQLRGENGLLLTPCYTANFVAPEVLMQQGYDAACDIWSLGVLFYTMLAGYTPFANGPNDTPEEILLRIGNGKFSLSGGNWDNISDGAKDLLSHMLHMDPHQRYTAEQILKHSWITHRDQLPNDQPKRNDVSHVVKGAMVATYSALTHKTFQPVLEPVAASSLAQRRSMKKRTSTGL

Row | SMILES | inhibition [1] [%] | inhibition [2] [%] | inhibition [3] [%] | inhibition [4] [%] | inhibition [5] [%] | inhibition [6] [%] | inhibition [7] [%] | inhibition [8] [%] | inhibition [9] [%] | inhibition [10] [%] | inhibition [11] [%] | inhibition [12] [%] | inhibition [13] [%] | inhibition [14] [%] | inhibition [15] [%] | inhibition [16] [%] | inhibition [17] [%] | inhibition [18] [%] | inhibition [19] [%] | inhibition [20] [%]
1 | Nc1nccc(-c2c(-c3ccc(F)cc3)nn3cc(C(F)(F)F)ccc23)n1 | 3.04 | 0.99 | 3.75 | -0.61 | -0.49 | -0.17 | -0.08 | 0.72 | -0.61 | -0.4 | -0.27 | -1.57 | 0.18 | 0.48 | 0.53 | -0.83 | -1.02 | 0.95 | 0.63 | -1.83
2 | CS(=O)(=O)CCNCc1nc(-c2ccc3ncnc(Nc4ccc(OCc5cccc(C(F)(F)F)c5)cc4)c3c2)cs1 | 0.2 | 0.92 | 2.19 | 0.49 | 2.23 | 0.51 | 1.54 | 0.7 | -0.71 | -0.53 | -0.55 | 0.87 | 1.92 | -1.01 | 0.29 | 1.21 | 1.84 | 1.45 | 2.09 | 0.32
3 | CN(C)c1cc2c(Nc3ccc4c(cnn4Cc4ccccc4)c3)ncnc2cn1 | 4.01 | 3.24 | 4.21 | 0.2 | 4.15 | 2.57 | 2.77 | 1.48 | 0.84 | 0.25 | 2.38 | 2.57 | 3.89 | 0.98 | 3.04 | 1.41 | 2.13 | 1.63 | 3.42 | 0.97
4 | C[C@@H](Oc1cc(-n2cnc3ccc(OC[C@@H](O)CO)cc32)sc1C(N)=O)c1ccccc1Cl | 1.51 | -1.65 | 0.06 | -2.27 | -0.2 | -0.02 | -0.19 | -1.09 | -8.23 | 0.14 | 1.42 | -0.36 | 0.84 | 0.36 | 3.32 | 1.35 | 5.89 | -0.54 | 3.27 | -0.4
